About 83,000 compounds went through this panel and 20% of them were active in at least one assay; those are over-represented in the sample as a whole.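 Growth was measured after 48 h exposure to one concentration of compound in 96-well plates. Values under 10 count as active.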 Calls of active or inactive are those of the source.
Tests used:
Assay in all cases: NCI-60 one-dose screen, 48 h (100 = growth as untreated, 0 = no growth, -100 = all killed)
Settings in all cases: 10 µM unless noted
[1] = system: DU-145 prostate
[2] = system: K-562 leukemia
[3] = system: MALME-3M melanoma
[4] = system: MDA-MB-231 breast
[5] = system: RXF 393 renal
[6] = system: SF-268 CNS
[7] = system: SF-295 CNS
[8] = system: SF-539 CNS
[9] = system: UACC-257 melanoma
[10] = system: M14 melanoma
[11] = system: HCT-15 colon
[12] = system: HT29 colon
[13] = system: SNB-75 CNS
[14] = system: SNB-19 CNS
[15] = system: U251 CNS
[16] = system: PC-3 prostate
[17] = system: SK-MEL-5 melanoma
[18] = system: UACC-62 melanoma
[19] = system: LOX IMVI melanoma
[20] = system: SK-MEL-28 melanoma

Measured: growth

N/C(=N/N=C/c1ccccc1)N/N=C\c1ccccc1
inactive: [1] 73.6% | [2] 21.8% | [3] 67.4% | [4] 76.3% | [5] 24.8% | [6] 76% | [7] 66.9% | [8] 58% | [9] 68.5% | [10] 26.8% | [11] 44.1% | [12] 27.7% | [13] 67.1% | [14] 74.6% | [15] 50.2% | [16] 64.3% | [17] 34.1% | [18] 70.5% | [19] 62.1% | [20] 71.9%

CCn1c(C)nc2cc(C(N)=O)ccc21
inactive: [1] 110% | [2] 102% | [3] 96.4% | [4] 113% | [5] 93.4% | [6] 104% | [7] 238% | [8] 96.4% | [9] 87.9% | [10] 95.5% | [11] 92.8% | [12] 98.7% | [13] 90.2% | [14] 104% | [15] 95.4% | [16] 101% | [17] 112% | [18] 89.2% | [19] 91.6% | [20] 113%

COc1ccc2c(c1)[nH]c(=O)c1c3cccnc3cn21
active: [1] 9.39% | [7] -6.51% | [8] 8.85% | [12] 8.6% | [17] -33.6%
inactive: [2] 17.4% | [3] 62.6% | [4] 28.9% | [5] 37% | [6] 27.3% | [9] 64.5% | [10] 16.2% | [11] 13.7% | [13] 40.5% | [14] 32.7% | [15] 15.6% | [16] 22% | [18] 16.5% | [19] 33.1% | [20] 70.8%

CCN1CCN(c2nc(C)cc(NCc3cc(Nc4ccnc5cc(Cl)ccc45)ccc3F)n2)CC1
inactive: [1] 38% | [6] 16.6% | [14] 34.7% | [16] 19.5%
active: [2] -38.3% | [3] -69% | [4] -31.1% | [5] -10.8% | [7] -55% | [8] -81% | [9] -57.7% | [10] -83.7% | [11] -24.2% | [12] -12.6% | [13] -34.7% | [15] -27.2% | [17] -96.4% | [18] -49.8% | [19] -81.5% | [20] -80.3%

O=C(NCCCNc1cc(-c2cn(-c3ccccc3)nc2-c2cccc(O)c2)ccn1)c1cccc(O)c1
active: [2] 7.59%
inactive: [1] 78.3% | [3] 64.2% | [4] 43.5% | [5] 77.3% | [6] 63.8% | [7] 83.3% | [8] 69.5% | [9] 58.4% | [10] 52.8% | [11] 79.5% | [12] 87% | [13] 59.8% | [14] 79.7% | [15] 42.3% | [16] 39.4% | [17] 43.7% | [18] 42% | [19] 54.1% | [20] 77.6%

COc1cc(C2CC(=O)Nc3c2c(C)nn3-c2nc3ccccc3[nH]2)cc2c1OCC(=O)N2 (stereo not given)
inactive: [1] 111% | [2] 89.3% | [3] 117% | [4] 55.8% | [6] 48.8% | [7] 19.1% | [8] 50.6% | [9] 69.6% | [10] 34.8% | [11] 95.3% | [12] 66.9% | [13] 19.3% | [14] 49.1% | [15] 55.2% | [16] 69.1% | [17] 52.3% | [18] 65.5% | [19] 51.2% | [20] 65.4%
active: [5] -0.584%

O=C(c1ccccc1)c1c(/C=C/c2ccc(Cl)cc2)nc2ccccc2c1/C=C/c1cccs1
inactive: [1] 107% | [2] 83.6% | [3] 99.3% | [4] 94.4% | [5] 104% | [6] 93.5% | [7] 102% | [8] 97.3% | [9] 87.7% | [10] 96.8% | [11] 96.6% | [12] 100% | [13] 84.1% | [14] 89.7% | [15] 93.5% | [16] 91.8% | [17] 100% | [18] 87.4% | [19] 94.2% | [20] 102%

Source: PubChem BioAssay (NCI)
